Compound activity from PubChem.
Only some compounds are listed: those with a hit (about 21% of all), similar ones and a draw of the others.
Pf growth 48h: P. falciparum growth inhibition at 48 hours (one generation); P. falciparum luciferase growth in erythrocytes, 48 h; Potency, µM (top dose mostly 28.7 µM), without a hit: at the top dose activity change, negative = inhibition, hits mostly inhibitors; 5.9% of 310,000 active; AID 504832; further: potency means the concentration at half of the fitted maximal effect; on the % scale 0 is the no-effect control and ±100 the full control effect
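Parasite viability was followed by luminescence of a genomically integrated firefly luciferase. Cultures held 0.1% parasitemia at 2% hematocrit (final), incubated under 5% CO2 at 37 C.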
HCV inh: inhibitors of hepatitis C virus infection; Huh7.5.1 HCVcc-Cre infection, luciferase reporter, 44 h; Potency, µM (doses to about 41.8 µM), without a hit: at the highest dose activity change, negative = inhibition, hits mostly inhibitors; 3.4% of 340,000 active; AID 651820; further: potency means the concentration at half of the fitted maximal effect; on the % scale 0 is the no-effect control and ±100 the full control effect
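After 44 h co-culture of compound, cells and HCVcc-Cre (~0.5 moi), substrate is added for 15 min at room temperature and luciferase measured over 15 sec. Cells were seeded at 1,000/well and pre-cultured 4 h.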
AMA1-RON2 inh: AMA1-RON2 (P. falciparum) interaction inhibition. AlphaScreen AMA1-biotinylated RON2 peptide binding. Potency, µM (highest dose often 58.2 µM), for inactives: at the top dose activity change, negative = inhibition, actives largely listed as inhibitors. 0.2% of 360,000 active. AID 720542;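 further: potency means the concentration at half of the fitted maximal effect; 0% = vehicle wells and -100% = peptide control; nearly all actives have a fitted effect of over 45% in size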
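AMA1 (3D7) with his tag at 25 nM final met compounds first, then biotinylated RON2 peptide at 25 nM; detection used donor plus acceptor beads, 10 µg/mL apiece, read by AlphaScreen after 30 min at room temperature.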
Pf growth 96h: P. falciparum growth inhibition at 96 hours; Potency, µM (highest dose often 28.7 µM), for the others: at the top dose activity change, negative = inhibition, usual class: inhibitors; AID 504834; 6.9% of 320,000 active; P. falciparum luciferase reporter growth, 96 h; further: potency means the concentration at half of the fitted maximal effect; on the % scale 0 is the no-effect control and ±100 the full control effect
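P. falciparum expressing integrated firefly luciferase grown in erythrocytes (2% hematocrit, 0.05% parasitemia final) with compounds for 96 hours at 37 C, 5% CO2. Growth inhibition read as loss of luminescence after adding luciferase detection reagent.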
Shiga toxin inh: Shiga toxin inhibition; Vero cells, Shiga toxin protein synthesis inhibition reporter; inhibition, % at 38.7 µM; 9.2% of 290,000 active; AID 2315; in the data active means inhibition mostly above about 28%, no sharp cut-off; inactive means mostly below about 43%; further: 0% is about no effect
Cycloheximide cs: counter-screen hit for Shiga toxin inhibitors, cycloheximide; AID 2314; 12% of 300,000 active; max response, %; cell reporter, cycloheximide protein synthesis inhibition counterscreen; in the data active means max response mostly above about 13%, no sharp cut-off; inactive means mostly below about 14%; further: read at 38.3 µM for the half of the compounds with a filed dose; 0% is about no effect
* hit, by the source's call; ? = inconclusive; / = no result given; + = active, no number; [ ] = dose if it differs, or a comment. Unless noted, the call rests on the fitted dose curve; in most records, active means well fitted curve in the direction sought with a large enough effect; inconclusive means small, poorly fitted or top-dose-only effect, or another doubt; inactive means no such curve, though single readings can be large; an effect the other way counts as inactive or inconclusive.

SMILES	Pf growth 48h	HCV inh	AMA1-RON2 inh	Pf growth 96h	Shiga toxin inh	Cycloheximide cs
COCCNc1nc(-c2ccc(Cl)cc2C)c2sccc2n1	/	/	84.0%	/	/	/
NC(=O)[C@@H]1CCCN1C(=O)[C@H](Cc1cnc[nH]1)NC(=O)[C@@H]1CCC(=O)N1	-22.8%	/	/	?	/	/
CCC(C(=O)NCCCN1CCOCC1)n1c2ccccc2c2nc(=O)cc(C)n21 (stereo not drawn)	8.2%	21.2%	-5.7%	?	-9.2	-9.5
CC(=O)c1ccc(Nc2c3ccccc3cc3occc23)cc1	/	/	/	/	-6.3	8.6
O=C(Cn1c(=O)n(CC(=O)NCc2ccccc2)c2ccccc21)NCc1ccccc1	-13.3%	7.08µM*	-9.5%	25.7%	14.5	-3.2
CC1(C)CC(=O)C=C(NNC(=O)c2ccccc2)C1	17.6%	8.5%	-2.1%[11.6 µM]	?	+	24.2*
O=c1c2ccccc2nc(CNc2ccccc2)n1-c1ccccc1	?	10.9%	10.5%	7.38µM*	12.0	7.1
COc1ccc(NC(=O)c2csc3c2CCCCC3)c(OC)c1	-18.9%	?	-15.6%	-10.6%	43.9	16.4*
COc1ccc(N(C(=O)c2snc(C(N)=O)c2N)C(C(=O)NC2CCCC2)c2ccco2)cc1 (stereo not drawn)	?	-20.2%	-11.2%	-25.1%	-13.5	-5.9
O=C(CSc1nc2ccccc2n1CCc1ccccc1)N1CCOCC1	-10.7%	16.3%	-15.0%	?	-16.7	-1.7
Cc1ccc(NC(=O)Nc2ccc3c(c2)CCC3)c(C)c1	9.0%	0.1%	-8.4%	40.5%	1.1	6.0
CC(NCCC1(Cc2ccccc2Cl)CCOC(C)(C)C1)c1cccs1 (stereo not drawn)	?	-4.7%	6.4%	11.7µM*	-11.0	-0.6
COc1ccc2cc(C(=O)NCc3ccccc3)c(=O)oc2c1	103.0%	7.1%	-0.5%	?	43.2*	13.1*
CCC(=O)Nc1ccc(C(=O)Nc2ccc(Br)cc2F)cc1	49.3%	-7.8%	-2.3%	?	16.6	11.6
O=C(N/N=C/c1ccc([N+](=O)[O-])cc1)c1[nH]ncc1Br	383.8%	2.9%	0.0%	-5.3%	81.6*	46.7*
Cc1cccc(N=Nc2ccc(N(C)C)cc2)c1	208.4%	-2.8%	15.8µM*	148.5%	126.3*	43.4*
Cc1ccc(CNC(=O)c2ccc(OCC3CCCO3)cc2)cc1 (stereo not drawn)	-0.3%	0.8%	7.3%	33.8%	16.4	15.2*
CCN1CCN(C(=O)COc2ccc3c(c2)C(=O)CC2(CCN(C(C)=O)CC2)O3)CC1	/	-7.6%	5.7%	8.28µM*	33.9	7.7
Oc1ccccc1N1CCN(c2nc(-c3cccs3)nc3ccccc23)CC1	?	11.2µM*	-6.1%	?	-5.3	-2.3
CSc1ncccc1C(=O)NC1CCN(Cc2ccccc2)CC1	0.0%	-0.5%	-9.8%	?	-8.0	-0.6
COc1ccc(N(CC(=O)Nc2ccc(C)cn2)S(=O)(=O)c2c(C)noc2C)cc1	1.4%	-6.2%	-10.1%	-0.6%	6.5	0.3
COc1ccc(-c2nc3ccc(Br)cn3c2Cc2cccc(Cl)c2)cc1OC	/	/	-16.3%	/	/	/
Cc1noc(C)c1COc1cccc(C(=O)Nc2ccc(Br)cc2F)c1	/	2.82µM*	-7.7%[11.6 µM]	/	/	/
N#C/C(=C\c1ccc(OC(F)F)cc1)C(=O)N1CCCCC1	-9.1%	2.4%	14.2%	2.1%	46.1*	27.5*
CCOC(=O)c1ccc(-n2ccnc2)c(NC(=O)c2cccc(Br)c2)c1	0.0%	?	-2.9%	0.8%	-6.9	-3.9
CCCn1c(NCc2ccccn2)nc2ccccc21	0.7%	4.2%	11.8%	29.0%	15.8	10.1
Cc1ccc(CN2CCC(C)(Oc3cccc(Cl)c3)C2)cc1 (stereo not drawn)	/	/	-20.4%	/	/	/
COCCN(CC(=O)Nc1cccc(C)c1C)C(=O)Cn1c(=O)cnc2ccccc21	-27.1%	-3.9%	8.1%	1.9%	/	/
